Assay [1] deals with TAB165. Briefly: qHTS profiling for inhibitors of Plasmodium falciparum proliferation (AID 504749). As to conditions: P. falciparum in erythrocytes, SYBR Green DNA, 72 h; series mostly up to 28.7 µM. In short, it runs like this:
(§1)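 SYBR Green fluorescence of parasite DNA, read after lysis and overnight dark incubation, measured growth over 72 h in erythrocyte culture at 0.3% parasitemia and 2.5% hematocrit. Data normalised to DMSO and 0.29 uM artemisinin, with plate-drift correction.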
Background: Quantitative high-throughput screening tests each substance at several concentrations.

In assay [2] the test system is W2. The description is as above. Conditions: P. falciparum in erythrocytes, SYBR Green DNA, 72 h; series mostly up to 28.7 µM. The procedure, abridged:
as §1

Assay [3] concerns CRL-7250. The assay can be described thus: Cytotoxic Profiling of Annotated Libraries Using Quantitative High-Throughput Screening (AID 1296008). As to max response: % is scaled to controls: 0 for no effect and ±100 for the full control effect. As to conditions: Five cell lines viability, CellTiter-Glo ATP luminescence, 48-72 h; max response: stronger effect = lower value. The procedure, abridged:
(§2)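 Cytotoxicity was measured as CellTiter-Glo ATP luminescence, read after 10 min at room temperature. Compound treatment of the cells lasted 48 or 72 hr at 37 degrees Celsius in a qHTS format.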
Background: ATP-based viability assays read luminescence as a measure of living cells.

The subject of assay [4] is HEK293. Described as above. As to conditions: Five cell lines viability, CellTiter-Glo ATP luminescence, 48-72 h; max response: stronger effect = lower value. In short, it runs like this:
as §2

The test system of assay [5] is HaCat. The assay is described as above. As to conditions: Five cell lines viability, CellTiter-Glo ATP luminescence, 48-72 h; max response: stronger effect = lower value. In short, it runs like this: as §2
Assay [6] has as its system KB-3-1. The assay is described as above. As to conditions: Five cell lines viability, CellTiter-Glo ATP luminescence, 48-72 h; max response: stronger effect = lower value. In short, it runs like this:
as §2

Assay [7] has as its system NIH3T3. The assay is described as above. As to conditions: Five cell lines viability, CellTiter-Glo ATP luminescence, 48-72 h; max response: stronger effect = lower value. In short, it runs like this:
as §2

Assay [8] concerns HACAT. Briefly: qHTS assay to identify novel small-molecules to repurpose for Merkel cell carcinoma treatment (AID 1296009). Conditions: MCC and control cell lines, CellTiter-Glo viability, 72 h; at 44.8 µM (top of the series) unless noted. The procedure, abridged:
(§3)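 Cell viability, measured as CellTiter-Glo luminescence, was normalized between DMSO and no-cell wells. The cells had been exposed to 8- or 11-point compound dilutions for 72 hr at 37 degree celsius.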

Assay [9] concerns HEK293T. The assay is described as above. As to conditions: MCC and control cell lines, CellTiter-Glo viability, 72 h; at 44.8 µM (top of the series) unless noted. The procedure, abridged: as §3
The test system of assay [10] is MCC-13. Described as above. Conditions: MCC and control cell lines, CellTiter-Glo viability, 72 h; series mostly up to 46 µM. In short, it runs like this:
as §3

Where “and” joins values, the source holds several entries; their conditions need not be identical. Equal entries are not always repeated. Inconclusive results are not listed. Some structures have more than one record in an assay (separate samples or runs), and their calls can disagree. Calls of active or inactive are those of the source. Calls follow the shape of the dose curve; as a rule, active = well fitted inhibition curve with a large enough effect; inconclusive = small, poorly fitted or top-dose-only effect; inactive = flat fitted curve, though single readings scatter.
Also: nearly all actives have a fitted effect of over 60% in size.
Potency is read from the fitted curve at half-maximal effect.

With `O=S(=O)(O)CCS`, the Potency entry in assay [1], in assay [2] and in assay [10] was “inactive” each time. Besides, the max response in [3] was 3.2% (inactive); in [4], -11.9% (inactive); in [5] it was -12.1% (inactive); in assay [6] it was 0.578% (inactive); in assay [7], 1.04% (inactive) and -6.12% (inactive). The outcome in [3], in [4], in assay [5], in [8] and in assay [9] was inactive.

`NNC(=O)c1ccncc1`: the max response in assay [3] was 4.6% (inactive); in [4], 3.4% (inactive) and -0.464% (inactive); in assay [6] it was -14.7% (inactive) and 6.97% (inactive); in assay [7] it was 1.44% (inactive). Besides, the call in assay [3], in [5] and in [8] was inactive. Besides, in [10], the Potency entry is “inactive”.

Turning to `O=C(O)c1cc(=O)[nH]c(=O)[nH]1`, the Potency entry in [1], in assay [2] and in assay [10] was “inactive” each time. Further, the max response in assay [3] was 0.562% (inactive); in [4], -5.89% (inactive) and -6.58% (inactive); in assay [5], -18% (inactive); in assay [6] it was -14.3% (inactive) and 1.15% (inactive); in assay [7], 3.37% (inactive). The call in [3], in [5] and in [8] was inactive.

On to `C[C@]12C=CC(=O)C=C1CC[C@@H]1[C@@H]2C(=O)C[C@@]2(C)[C@H]1CC[C@]2(O)C(=O)CO`, for which the Potency entry in [1], in assay [2] and in [10] was “inactive” throughout. The max response in assay [3] was 2.58% (inactive); in assay [4], -4.32% (inactive) and 0.184% (inactive); in assay [5], -8.77% (inactive) and -10.7% (inactive); in [6], 9.07% (inactive) and 4.76% (inactive); in [7], -5.75% (inactive). Also, the compound was classed as inactive in assay [3] and in assay [7].

Regarding `S=P(N1CC1)(N1CC1)N1CC1`, the Potency result in [1], in assay [2] and in assay [10] was “inactive” each time. The max response in assay [3] is -10.3% (inactive); in assay [6] it was 19% (inactive) and 33.9% (inactive) and 9.73% (inactive); in assay [7] it was -7.91% (inactive). The compound was classed as inactive in [3] and in [5]. In [4], the Potency was 22.8 µM (active). Further, the outcome in assay [8] is “inactive [at 92 µM]”.

For the compound `CC1=NN(c2ccccc2)C(=O)C1`, the Potency result in assay [1] and in [10] was “inactive” in each case. In addition, the max response in assay [3] is -10.4% (inactive) and -10.5% (inactive); in assay [4], -7.12% (inactive) and -3.41% (inactive) and -4.46% (inactive); in assay [5] it was -6.55% (inactive); in assay [6], 3.2% (inactive); in assay [7], 2.82% (inactive). In addition, the outcome in assay [3], in assay [5], in assay [6], in assay [7] and in assay [8] was inactive.

As for `CNS(=O)(=O)Cc1ccc2[nH]cc(CCN(C)C)c2c1`, the Potency entry in assay [1] and in assay [10] was “inactive” throughout. The max response in [3] was -6.22% (inactive); in assay [4], 2.84% (inactive); in assay [6], -7.88% (inactive) and 1.69% (inactive); in assay [7], -1.5% (inactive). Moreover, the outcome in assay [3], in [4], in assay [5], in [7], in [8] and in assay [9] was inactive.

Turning to `CC(C(=O)O)c1ccc2c(c1)CC(=O)c1ccccc1S2` (stereo not given), the max response is -3.49% (inactive) and 3.11% (inactive) in [3]; -0.0676% (inactive) and -6.42% (inactive) and 0.0288% (inactive) in assay [4]; -2.2% (inactive) and 1.58% (inactive) in assay [5]; -3.77% (inactive) in assay [6]; 4.16% (inactive) and -0.0725% (inactive) in [7]. Further, the compound was classed as inactive in [3], in [5], in assay [6], in assay [7] and in assay [8]. The Potency result in assay [10] was “inactive”.

As to `COc1cc2c(Nc3ccc(Br)cc3F)ncnc2cc1OCC1CCN(C)CC1`, the Potency in [1] was 3.55 µM (active); in assay [2] it was 3.38 µM (active); in assay [3], 18.7 µM (active); in assay [4], 26.4 µM (active); in [5], 7.31 µM (active); in assay [7] it was 5.9 µM (active) and 5.17 µM (active). In addition, the Potency in assay [10] was 23.5 µM (active) and inactive. For the same compound, the outcome in assay [3] and in assay [7] was inactive. Besides, the max response in [4] is -4.93% (inactive); in assay [5], 0.174% (inactive); in assay [6], -19.6% (inactive).

Consider `O=c1cc(O)c(Cl)c[nH]1`, for which the Potency entry in [1], in assay [2] and in assay [10] was “inactive” in each case. The max response in assay [3] was -3.23% (inactive); in assay [4], 3.54% (inactive) and 0.705% (inactive); in assay [5] it was -15.6% (inactive); in assay [6], 2.19% (inactive); in assay [7] it was 2.08% (inactive). Also, the compound was called inactive in [3], in [5], in [7] and in assay [8].

Take `Nc1nc(F)nc2c1ncn2[C@@H]1O[C@H](CO)[C@@H](O)[C@@H]1O`: the Potency in assay [3] was 0.332 µM (active); in assay [4], 0.662 µM (active); in assay [6], 820 nM (active) and 1.3 µM (active) and 1.18 µM (active); in assay [10], 2.35 µM (active). Further, the max response is -19.1% (inactive) in [3], -7.93% (inactive) in assay [4] and -5.85% (inactive) in [5]. The compound was called inactive in [6].

For `O=C(N[C@H](CO)[C@H](O)c1ccc([N+](=O)[O-])cc1)C(Cl)Cl`, the max response in assay [3] was 2.58% (inactive); in [5] it was -14.6% (inactive) and -20.9% (inactive); in assay [6], -16.7% (inactive); in assay [7], 4.84% (inactive) and -8.61% (inactive). For the same compound, the result in assay [3], in assay [4], in assay [6] and in assay [9] was inactive. The Potency in assay [4] is 15.4 µM (active). In addition, the Potency result in assay [10] was “inactive”.

For `Cc1cccc(Nc2ccncc2S(=O)(=O)NC(=O)NC(C)C)c1`, the Potency result in assay [1], in assay [2] and in assay [10] was “inactive” throughout. Moreover, the max response in assay [3] was -14.3% (inactive); in assay [4], 1.87% (inactive) and -6.16% (inactive); in assay [5], -0.391% (inactive); in assay [6], -4.26% (inactive) and -4.09% (inactive); in [7], 4.21% (inactive) and -1.03% (inactive). In addition, the call in assay [3], in [5] and in assay [8] was inactive.
